Experimental data published in PubChem BioAssay (NCATS).
Records with an inconclusive call do not appear. Activity calls are given as the source filed them. Calls follow the shape of the dose curve; as a rule, active = well fitted curve in the direction sought with a large enough effect; inconclusive = small, poorly fitted or top-dose-only effect, or another doubt; inactive = no such curve, though single readings can be large; an effect the other way counts as inactive or inconclusive.

Experiments:
[1] = Quantitative High-Throughput drug screen in 47 multiple myeloma cell lines against the NCATS MIPE library collection: ARD_JJKsccE7 cell viability assay (AID 1918929)
Summary of the method: (§1)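 We plated 500 myeloma cells per well, pinned in MIPE 4.0 compounds, and incubated for 48 hours at 37C. ATP was then quantified with CellTiter-Glo, with DMSO and media-only wells defining 100% and 0%.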

[2] = Quantitative High-Throughput drug screen in 47 multiple myeloma cell lines against the NCATS MIPE library collection: Karpas620_DSMZ cell viability assay (AID 1918959); also: nearly all actives have a fitted effect of over 30% in size
Summary of the method: (§2)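 Luminescent ATP measurement with CellTiter-Glo gives viability, scaled between DMSO-only wells (100%) and media-only wells (0%). Cells, 500 per well, faced library compounds for 48 hours at 37C.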

[3] = Quantitative High-Throughput drug screen in 47 multiple myeloma cell lines against the NCATS MIPE library collection: KMM1_JCRB cell viability assay (AID 1918960); also: nearly all actives have a fitted effect of over 30% in size
Summary of the method: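 ATP readout (CellTiter-Glo), 48 h drug incubation, 37 °C/5% CO2, 500 cells per well; normalisation to DMSO (100%) and media-only (0%) controls.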

[4] = Quantitative High-Throughput drug screen in 47 multiple myeloma cell lines against the NCATS MIPE library collection: Karpas417_ECACC cell viability assay (AID 1918961); conditions: Karpas417 myeloma viability, CellTiter-Glo ATP luminescence, 48 h; viability (% of DMSO): at 45.8 µM (top of the series)
Summary of the method: (§3)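 Steps: seed 500 cells per well; pin-transfer MIPE 4.0 library; incubate 48 h at 37C, 5% CO2, humidified; add CellTiter-Glo, 5 min room temperature; read luminescence.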

[5] = Quantitative High-Throughput drug screen in 47 multiple myeloma cell lines against the NCATS MIPE library collection: JIM3_ECACC cell viability assay (AID 1918963; also: nearly all actives have a fitted effect of over 35% in size)
Summary of the method: as §2

[6] = Quantitative High-Throughput drug screen in 47 multiple myeloma cell lines against the NCATS MIPE library collection: JIM1_ECACC cell viability assay (AID 1918964)
Summary of the method: as §1

[7] = Quantitative High-Throughput drug screen in 47 multiple myeloma cell lines against the NCATS MIPE library collection: JJN3_DSMZ cell viability assay (AID 1918966; also: nearly all actives have a fitted effect of over 50% in size)
Summary of the method: as §1

[8] = Quantitative High-Throughput drug screen in 47 multiple myeloma cell lines against the NCATS MIPE library collection: H1112_PLB cell viability assay (AID 1918967; also: nearly all actives have a fitted effect of over 30% in size)
Summary of the method: as §1

[9] = Quantitative High-Throughput drug screen in 47 multiple myeloma cell lines against the NCATS MIPE library collection: KMS12BM_JCRB cell viability assay (AID 1918971); also: nearly all actives have a fitted effect of over 35% in size
Summary of the method: (§4)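 CellTiter-Glo luminescence (ATP) after 48 h compound exposure, 37C/5% CO2; 500 cells/well; MIPE 4.0 approved/investigational drugs pinned in; DMSO = 100%, media only = 0% viability.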

[10] = Quantitative High-Throughput drug screen in 47 multiple myeloma cell lines against the NCATS MIPE library collection: KMS12PE_JCRB cell viability assay (AID 1918972); also: nearly all actives have a fitted effect of over 30% in size
Summary of the method: as §3

[11] = Quantitative High-Throughput drug screen in 47 multiple myeloma cell lines against the NCATS MIPE library collection: KMS26_JCRB cell viability assay (AID 1918975); also: nearly all actives have a fitted effect of over 45% in size
Summary of the method: as §4

[12] = Quantitative High-Throughput drug screen in 47 multiple myeloma cell lines against the NCATS MIPE library collection: MOLP8_DSMZ cell viability assay (AID 1918977); also: nearly all actives have a fitted effect of over 45% in size
Summary of the method: (§5)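 Inhibition of viability over 48 h was scored by ATP content (CellTiter-Glo) in 500-cell wells. Zero and full viability were defined by media-only and DMSO-only wells.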

[13] = Quantitative High-Throughput drug screen in 47 multiple myeloma cell lines against the NCATS MIPE library collection: NCIH929_DSMZ cell viability assay (AID 1918978); also: nearly all actives have a fitted effect of over 35% in size
Summary of the method: as §5

[14] = Quantitative High-Throughput drug screen in 47 multiple myeloma cell lines against the NCATS MIPE library collection: KHM11_PLB cell viability assay (AID 1918962); also: nearly all actives have a fitted effect of over 35% in size
Summary of the method: as §2

[15] = Quantitative High-Throughput drug screen in 47 multiple myeloma cell lines against the NCATS MIPE library collection: INA6_PLB cell viability assay (AID 1918965; also: nearly all actives have a fitted effect of over 55% in size)
Summary of the method: as §3

[16] = Quantitative High-Throughput drug screen in 47 multiple myeloma cell lines against the NCATS MIPE library collection: Karpas25_ECACC cell viability assay (AID 1918968; also: nearly all actives have a fitted effect of over 35% in size)
Summary of the method: as §1

[17] = Quantitative High-Throughput drug screen in 47 multiple myeloma cell lines against the NCATS MIPE library collection: KMS27_JCRB cell viability assay (AID 1918970); conditions: KMS27 myeloma cells, CellTiter-Glo ATP viability, 48 h; viability (% of DMSO): at 45.8 µM (top of the series); also: nearly all actives have a fitted effect of over 30% in size
Summary of the method: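 KMS27_JCRB myeloma cells, 500 per well, exposed 48 h at 37 C, 5% CO2 to MIPE 4.0 compounds. Viability from ATP by CellTiter-Glo luminescence, normalized to DMSO (100%) and medium-only (0%) wells.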

[18] = Quantitative High-Throughput drug screen in 47 multiple myeloma cell lines against the NCATS MIPE library collection: MMM1_PLB cell viability assay (AID 1918976); also: nearly all actives have a fitted effect of over 35% in size
Summary of the method: as §5

[19] = Quantitative High-Throughput drug screen in 47 multiple myeloma cell lines against the NCATS MIPE library collection: KMS20_JCRB cell viability assay (AID 1918973); also: nearly all actives have a fitted effect of over 45% in size
Summary of the method: as §1

[20] = Quantitative High-Throughput drug screen in 47 multiple myeloma cell lines against the NCATS MIPE library collection: KMS21BM_JCRB cell viability assay (AID 1918974); conditions: ATP luminescence, 48 h; viability: at 45.8 µM (top of the series)
Summary of the method: as §1
Potency is read from the fitted curve at half-maximal effect.

CC(=O)OC[C@@H]1O[C@@H](n2ccc(=O)[nH]c2=O)[C@H](OC(C)=O)[C@H]1OC(C)=O
inactive: Potency [1] | Potency [2] | Potency [3] | Potency [4] | Potency [5] | Potency [6] | Potency [7] | Potency [8] | Potency [9] | Potency [10] | Potency [11] | Potency [12] | Potency [13]

Cc1ncc(-c2ccnc(Nc3ccc(S(C)(=O)=O)cc3)n2)n1C(C)C
active: Potency [1] 2.96 µM | Potency [2] 3.72 µM | Potency [3] 1.48 µM | Potency [14] 1.66 µM | Potency [5] 2.35 µM | Potency [6] 2.35 µM | Potency [15] 1.18 µM | Potency [7] 2.09 µM | Potency [8] 4.18 µM | Potency [16] 2.35 µM | Potency [17] 2.64 µM | Potency [9] 4.18 µM | Potency [10] 2.96 µM | Potency [11] 2.64 µM | Potency [18] 4.69 µM | Potency [13] 2.09 µM

COC1=C(OC)C(=O)C(CC=C(C)CCC=C(C)CCC=C(C)CCC=C(C)CCC=C(C)CCC=C(C)CCC=C(C)CCC=C(C)CCC=C(C)CCC=C(C)C)=C(C)C1=O
inactive: Potency [1] | Potency [2] | Potency [3] | Potency [4] | Potency [5] | Potency [15] | Potency [8] | Potency [16] | Potency [17] | Potency [10] | Potency [11] | Potency [12] | Potency [13]

Cc1cc(O)c2c(c1)C(=O)c1cccc(O)c1C2=O
active: viability (% of DMSO) [4] 136%
inactive: Potency [1] | Potency [2] | Potency [3] | Potency [5] | Potency [7] | Potency [8] | Potency [16] | Potency [17] | Potency [11] | Potency [12] | Potency [13]

CCCCCCCCCCCCCCCC(=O)OC[C@@H](NC(=O)C(Cl)Cl)[C@H](O)c1ccc([N+](=O)[O-])cc1
inactive: Potency [1] | Potency [2] | Potency [3] | Potency [4] | Potency [5] | Potency [6] | Potency [8] | Potency [17] | Potency [9] | Potency [10] | Potency [19] | Potency [20] | Potency [11] | Potency [12]

CC(C)C[C@H](NC(=O)CNC(=O)c1cc(Cl)ccc1Cl)B1OC(=O)CC(CC(=O)O)(C(=O)O)O1 (stereo not given in full)
active: Potency [1] 0.0526 µM | Potency [2] 0.0526 µM | Potency [3] 0.0418 µM | Potency [14] 0.0372 µM | Potency [5] 0.0833 µM | Potency [6] 0.0372 µM | Potency [15] 0.0332 µM | Potency [7] 0.0743 µM | Potency [8] 0.0662 µM | Potency [16] 0.0296 µM | Potency [17] 0.0833 µM | Potency [9] 0.0833 µM | Potency [10] 0.0469 µM | Potency [11] 0.0935 µM | Potency [18] 6.62 µM | Potency [12] 0.0469 µM | Potency [13] 0.0332 µM

O=C(Nc1nnc(-c2ccco2)o1)c1cc(-c2ccccc2)nc2ccccc12
active: Potency [1] 18.7 µM | Potency [2] 20.9 µM | Potency [3] 14.8 µM | Potency [4] 23.5 µM | Potency [6] 18.7 µM | Potency [15] 16.6 µM | Potency [7] 20.9 µM | Potency [8] 18.7 µM | Potency [16] 18.7 µM | Potency [17] 16.6 µM | Potency [9] 23.5 µM | Potency [10] 18.7 µM | Potency [19] 16.6 µM | Potency [20] 23.5 µM | Potency [13] 18.7 µM

CC(C=CC=C(C)C=CC1=C(C)CCCC1(C)C)=CC=CC=C(C)C=CC=C(C)C=CC1=C(C)CCCC1(C)C
inactive: Potency [3] | Potency [5] | Potency [9]
active: Potency [1] 20.9 µM | Potency [2] 20.9 µM | Potency [4] 9.35 µM | Potency [7] 14.8 µM | Potency [16] 16.6 µM | Potency [17] 11.8 µM | Potency [11] 13.2 µM | Potency [18] 14.8 µM

O=C1NC(=O)C(=Cc2ccc3nccc(-c4ccncc4)c3c2)S1
active: Potency [1] 0.118 µM | Potency [2] 0.296 µM | Potency [3] 0.132 µM | Potency [14] 0.0469 µM | Potency [5] 0.296 µM | Potency [6] 0.0296 µM | Potency [15] 0.148 µM | Potency [7] 0.0935 µM | Potency [8] 1.05 µM | Potency [16] 0.0296 µM | Potency [17] 0.0296 µM | Potency [9] 0.332 µM | Potency [10] 0.332 µM | Potency [19] 0.0935 µM | Potency [20] 0.166 µM | Potency [11] 0.187 µM | Potency [18] 0.235 µM | Potency [12] 0.166 µM | Potency [13] 0.0296 µM

O=C(CCCCCCC(=O)Nc1cccnc1)NO
active: Potency [1] 3.32 µM | Potency [2] 7.43 µM | Potency [3] 1.66 µM | Potency [14] 8.33 µM | Potency [5] 16.6 µM | Potency [6] 4.18 µM | Potency [15] 0.833 µM | Potency [7] 4.18 µM | Potency [8] 5.9 µM | Potency [16] 1.66 µM | Potency [17] 7.43 µM | Potency [9] 1.87 µM | Potency [10] 2.96 µM | Potency [19] 3.32 µM | Potency [20] 2.35 µM | Potency [11] 3.72 µM | Potency [13] 3.72 µM

COc1ccc(C(C)=O)c(O)c1
inactive: Potency [1] | Potency [2] | Potency [3] | Potency [5] | Potency [6] | Potency [15] | Potency [7] | Potency [8] | Potency [10] | Potency [19] | Potency [12] | Potency [13]
active: Potency [4] 0.418 µM
